# TGFb SMAD3 inh = qHTS for Inhibitors of TGF-b. Potency, µM (titrated, usually from 46.1 µM), for inactives: at the highest dose activity, negative = inhibition, actives largely listed as inhibitors. 410,000 tested, 1.2% active. HepG2 CAGA-GFP TGF-b/SMAD3 reporter, GFP fluorescence, 18 h; TGF-beta stimulated, 500 pg/mL final; further: potency means the concentration at half of the fitted maximal effect; on the % scale 0 is the no-effect control and ±100 the full control effect; nearly all actives have a fitted effect of over 65% in size
#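 Read-out: total well GFP (ex488/em500-530) summed from mean per-cell fluorescence. Cells: HEPG2 CAGA-GFP, 1% FBS DMEM, 18 h at 37 degrees C with 500 pg/mL final TGF-beta. Unstimulated wells served as the full-inhibition control; stimulated DMSO wells = 0%.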
# TDP1 cell noCPT = qHTS for Inhibitors of human tyrosyl-DNA phosphodiesterase 1 (TDP1): qHTS in cells in absence of CPT; 420,000 tested, 15% active; AID 686978, 2013; DT40 Tdp1-/- hTDP1 cells, no CPT, ATP luminescence, 48 h; Potency, µM (doses to about 46.2 µM), for inactives: at the top dose activity change, negative = growth inhibition, most hits filed as inhibitors; further: potency means the concentration at half of the fitted maximal effect; on the % scale 0 is the no-effect control and ±100 the full control effect; nearly all actives have a fitted effect of over 55% in size
#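 Cells were dispensed at 400 per well, compounds added by pin tool, plates incubated ≥48 hr at 37 °C, then CellTiter-Glo added for 30 min at room temperature before luminescence reading. Line: DT40 Tdp1-/- complemented with hTDP1; camptothecin omitted.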
# HepG2 viability = qHTS for Inhibitors of TGF-b: Cytotox Counterscreen; HepG2 CAGA-GFP viability, ATP luminescence, 18 h; AID 588856, 2011; Potency, µM (titrated, usually from 46.1 µM), without a hit: top-dose activity change, negative = cytotoxicity, most hits filed as cytotoxic; 410,000 tested, 0.76% active; further: potency means the concentration at half of the fitted maximal effect
#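 HepG2 CAGA-GFP cells (1000/well, DMEM with 1% FBS) received compound, then TGF-beta at 500 pg/mL final, and were incubated 18 hours at 37 degrees C. Viability was read by CellTiter-Glo luminescence. Media-only wells were set as complete cell-killing and DMSO as no toxicity.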
# DT40 TDP1 CPT = qHTS for Inhibitors of human tyrosyl-DNA phosphodiesterase 1 (TDP1): qHTS in cells in presence of CPT. AID 686979, 2013. chicken DT40 Tdp1-/-;hTDP1 cells + 20 nM CPT, ATP luminescence, 48 h. Potency, µM (titrated, usually from 46.2 µM), without a hit: top-dose activity change, negative = growth inhibition, actives largely listed as inhibitors. 420,000 tested, 12% active; further: potency means the concentration at half of the fitted maximal effect; on the % scale 0 is the no-effect control and ±100 the full control effect; nearly all actives have a fitted effect of over 55% in size
#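 Cell growth measured by CellTiter-Glo luminescence after a minimum 48 h, 37 C compound exposure with 20 nM CPT in Tdp1-knockout DT40 cells stably expressing hTDP1, seeded 400/well; qHTS titration format.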
# IL1B secr inh = qHTS for Inhibitors of Inflammasome Signaling: IL-1-beta AlphaLISA Primary Screen; 360,000 tested, 4.7% active; THP-1 LPS/ATP IL-1B secretion, AlphaLISA, 16 h; stronger effect = lower value; activity change, % at 57.5 µM; in the data active means activity change below about -50%; inconclusive means mostly about -30% to -49%; further: on the % scale 0 is the no-effect control and ±100 the full control effect
#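 THP-1 cells pretreated 1 hr with compounds (up to 57.5 uM final), then stimulated with LPS (250 ng/mL final) plus ATP (1.25 mM final); secreted IL-1B measured by AlphaLISA after 16 hr, decreased signal indicating inhibition.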
# S-ASM inh = Inhibitors of Secretory Acid Sphingomyelinase (S-ASM): qHTS; Potency, µM (highest dose often 57.5 µM), without a hit: at the top dose activity change, negative = inhibition, hits mostly inhibitors; 340,000 tested, 0.006% active; Sphingomyelin phosphodiesterase (Homo sapiens), P17405; placental ASM, HMU-PC fluorogenic substrate, 60 min; further: potency means the concentration at half of the fitted maximal effect
# Target sequence (P17405 47-631 limits assumed): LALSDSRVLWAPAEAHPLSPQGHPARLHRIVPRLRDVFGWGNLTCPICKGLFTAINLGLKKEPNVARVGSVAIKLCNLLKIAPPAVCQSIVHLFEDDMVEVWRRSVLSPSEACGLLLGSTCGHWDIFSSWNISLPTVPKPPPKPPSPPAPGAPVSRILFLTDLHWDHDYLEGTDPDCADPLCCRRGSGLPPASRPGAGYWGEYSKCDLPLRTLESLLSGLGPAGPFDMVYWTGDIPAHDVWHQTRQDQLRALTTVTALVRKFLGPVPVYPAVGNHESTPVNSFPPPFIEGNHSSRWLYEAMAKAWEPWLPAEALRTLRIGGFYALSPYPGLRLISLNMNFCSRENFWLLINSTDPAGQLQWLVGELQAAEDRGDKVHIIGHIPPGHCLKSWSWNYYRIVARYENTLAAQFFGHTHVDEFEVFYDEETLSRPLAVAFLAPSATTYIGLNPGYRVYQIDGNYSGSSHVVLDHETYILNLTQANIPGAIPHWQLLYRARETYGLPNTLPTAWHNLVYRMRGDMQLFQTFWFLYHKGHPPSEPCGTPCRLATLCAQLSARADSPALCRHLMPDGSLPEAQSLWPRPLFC
#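 HMU-PC0 cleavage (9 uM final) by human placental ASM, 60 min at 37 °C following 10 min compound exposure at RT; stopped at pH 10, fluorescence Ex 386/Em 447 nm.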
# Starred values were filed as active, the others as inactive; i = inactive; ? = inconclusive; · = no result shown; [ ] = another dose, or the depositor's remark. In the library only some 19% were active in any assay of this set; here they are far more common. Unless noted, the call rests on the fitted dose curve; in most records, active means well fitted curve in the direction sought with a large enough effect; inconclusive means small, poorly fitted or top-dose-only effect, or another doubt; inactive means no such curve, though single readings can be large; an effect the other way counts as inactive or inconclusive.
SMILES,TGFb SMAD3 inh,TDP1 cell noCPT,HepG2 viability,DT40 TDP1 CPT,IL1B secr inh,S-ASM inh
CC(C)Oc1ccc(CSC(=N)N)cc1,-0.8%,-28.1%,-9.6%,-26.6%,15.0,0.8%
O=C1ON=C(c2ccccc2)/C1=C/c1ccco1,2.4%,?,-2.9%,?,19.0,-17.0%
O=S(=O)(Nc1cccnc1)c1cccc(C(F)(F)F)c1,-7.9%,-13.0%,-7.8%,-8.7%,-4.0,6.1%
CN(C)N1C(=O)CC(C)(c2ccc([N+](=O)[O-])cc2)C1=O (stereo not given),-13.4%,4.3%,-27.5%,-11.3%,-0.4,3.3%
O=C1CC(N2CCN(C(c3ccccc3)c3ccccc3)CC2)C(=O)N1Cc1ccc(N2CCCC2=O)cc1 (stereo not given),-12.8%,8.5%,-0.4%,-3.7%,4.0,0.4%
O=c1[nH]c(-c2ccc(Cl)cc2)cs1,7.1%,-23.9%,-8.6%,?,-55.2*,0.1%
O=C(NCCCN1CCCCC1)c1[nH]c2ccccc2c1Sc1ccc(Cl)cc1,?,20.6µM*,12.6µM*,20.6µM*,·,·
Clc1nc2c(-c3ccccc3)nnn2c2ccccc12,?,3.26µM*,-14.9%,2.59µM*,-84.4*,50.4%
Cc1c(N/N=C(\C#N)C(=O)c2ccc(Cl)cc2)c(=O)n(-c2ccccc2)n1C,?,3.66µM*,3.3%,3.66µM*,36.2,-4.0%
CSc1ccc(CNC(=O)c2cc3c(=O)n(Cc4ccco4)ccc3nc2C)cc1,11.2µM*,23.1µM*,-42.9%,29.1µM*,·,·
Cc1ccc2nc3c(c(Nc4cccc(O)c4)c2c1)CCC3,?,?,-18.6%,?,117.8,-5.9%
CC1=C(C(=O)OC2CCCC2)C(c2ccccc2C(F)(F)F)CC(=O)N1 (stereo not given),0.0%,14.6µM*,-54.9%,18.4µM*,·,·
O=Cc1nccc2ccccc12,-0.2%,6.51µM*,10.9%,9.2µM*,-6.6,7.3%
COC(=O)[C@@]1(Cc2ccc(F)cc2)[C@H]2c3cc(C(=O)N(C)C)n(CCCNc4ncc(C(F)(F)F)cc4Cl)c3C[C@H]2CN1C(=O)c1ccccc1,·,?,·,?,0.0,·
Cc1cc(C(=O)CSc2nncs2)c(C)n1-c1ccc2c(c1)OCO2,-21.3%,17.8µM*,-22.4%,20.6µM*,-69.2*,-3.5%
Cc1cc(C)nc(N/N=C/c2ccccc2)n1,5.2%,-11.1%,-14.3%,-18.7%,10.0,1.8%
CC(C)CN(C(=O)COC(=O)c1cncc(Br)c1)c1c(N)n(Cc2ccccc2)c(=O)[nH]c1=O,?,-18.7%,-28.0%,-17.5%,-20.7,9.8%
NC(=S)N/N=C/c1ccccc1OCCSc1ccc(Cl)cc1,-21.1%,14.6µM*,-61.1%,13µM*,?,-5.7%
COc1cccc(C2C3=C(CC(C)(C)CC3=O)Nc3cc4c(cc32)OCO4)c1 (stereo not given),18.0%,-10.7%,4.7%,-21.7%,?,i
CNc1ccnc(-c2ccccc2C(F)(F)F)n1,·,10.7%,·,2.8%,·,·
CC(C)Cn1cnc2c(c(-c3ccccc3)c(-c3ccccc3)n2Cc2ccco2)c1=N,?,18.4µM*,12.6µM*,20.6µM*,-65.1*,-6.0%
O=C(c1ccc(Cl)c([N+](=O)[O-])c1)N1CCCc2ccccc21,-17.6%,?,0.6%,?,7.2,-5.5%
CCC(=O)N1CCc2cc(Br)cc(S(=O)(=O)CCC(=O)NCCc3ccc(Cl)cc3)c21,-17.8%,?,-25.4%,-26.6%,·,·
Cc1ccc(C2CC(C(F)F)n3ncc(C(=O)Nc4c(C)nn(Cc5c(F)cccc5Cl)c4C)c3N2)cc1 (stereo not given),?,18.4µM*,7.4%,?,-22.2,-7.0%
COCCNC(=O)Cn1c(=O)c2cccn2c2ccc(F)cc21,-12.3%,-3.9%,-24.7%,4.3%,·,·
SMILES,TGFb SMAD3 inh,TDP1 cell noCPT,HepG2 viability,DT40 TDP1 CPT,IL1B secr inh,S-ASM inh
Cc1c(Cl)cccc1NS(=O)(=O)c1cccc2nsnc12,?,-0.8%,-5.2%,1.2%,17.8,8.9%
Cc1ccc2[nH]c3c(=O)n(CC(=O)N4CCCC(C)C4)ncc3c2c1 (stereo not given),-3.1%,18.4µM*,-20.5%,?,·,·
Cc1ccc2nc(Nc3nc(CSc4nnnn4-c4ccccc4)cc(=O)[nH]3)nc(C)c2c1,-39.2%,-98.1%,8.0%,-90.6%,-12.5,-2.9%
COc1c(C)cc(Br)cc1C(=O)Nc1ccc(C)cc1[N+](=O)[O-],0.6%,13µM*,5.2%,?,-6.5,-0.1%
CC(=O)Nc1nc(C)c(Oc2ccc(Cl)cc2)c(=O)[nH]1,14.3%,1.8%,-14.1%,-0.3%,-12.3,-2.2%
Cc1ccc(C(=O)N/C(=C/c2ccco2)C(=O)N2CCOCC2)cc1,3.3%,-0.8%,3.6%,-15.2%,1.4,4.3%
CCNC(=S)N1CCCC(c2nc3ccc(C)cc3[nH]2)C1 (stereo not given),-5.1%,?,-11.7%,-4.1%,-1.7,-1.1%
CCCc1nc2c(s1)CCc1onc(-c3cccc([N+](=O)[O-])c3)c1-2,4.6%,3.7%,1.6%,32.0%,17.1,-4.6%
COc1ccc(NC(=O)CSc2oc(-c3ccco3)nc2S(=O)(=O)c2ccccc2)c(OC)c1,0.4%,?,-2.7%,?,·,·
COC(=O)CSc1nc2cc(C)ccc2cc1C#N,17.8%,16.4µM*,7.0%,18.4µM*,0.0,-8.1%
NC(=O)c1nsc(C(=O)N(Cc2ccco2)C(C(=O)NCc2ccc(F)cc2)c2ccc(O)cc2)c1N (stereo not given),12.7%,?,-4.8%,16.4µM*,?,108.9%
O=C(NC1CCCCC1)c1ccc2c(c1)N(Cc1ccccc1)C(=O)c1ccccc1S2,27.2%,-32.3%,4.2%,-13.1%,·,·
